PHOSPHO1 block: inhibitors of human PHOSPHO1 phosphatase. recombinant PHOSPHO1, absorbance phosphatase assay. inhibition, % at 13.3 µM. 1.1% of 290,000 active. AID 1565; in the data active = inhibition above about 60%
APOBEC3G inh: blocks human APOBEC3G single-stranded DNA deamination. Q9HC16. recombinant A3G, ssDNA deamination FAM/TAMRA fluorescence. inhibition, % at 20 µM. 0.28% of 330,000 active;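 active = inhibition of at least 40% at 20 µM, with no more than 30% in the related APOBEC3A deaminase screen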
Target sequence (Q9HC16 whole entry, looked up): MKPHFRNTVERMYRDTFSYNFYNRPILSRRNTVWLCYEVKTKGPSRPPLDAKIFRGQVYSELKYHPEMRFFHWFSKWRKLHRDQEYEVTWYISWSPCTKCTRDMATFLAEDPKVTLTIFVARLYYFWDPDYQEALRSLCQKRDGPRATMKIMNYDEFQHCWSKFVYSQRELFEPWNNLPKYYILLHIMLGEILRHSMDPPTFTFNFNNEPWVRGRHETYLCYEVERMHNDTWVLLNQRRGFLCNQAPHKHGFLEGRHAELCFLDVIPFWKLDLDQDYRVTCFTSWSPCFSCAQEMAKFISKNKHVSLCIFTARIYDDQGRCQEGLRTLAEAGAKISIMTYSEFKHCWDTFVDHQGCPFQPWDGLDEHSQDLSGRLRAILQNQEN
APOBEC3A inh: human APOBEC3A DNA deaminase inhibition; P31941; recombinant A3A, FAM/TAMRA ssDNA deamination fluorescence; inhibition, % at 20 µM; 0.41% of 330,000 active;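 active = at least 40% inhibition at 20 µM here, with at most 30% in a related deaminase screen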
rCAG RNA binder: binds r(CAG) RNA repeats; r(CAG) RNA repeat, TO-PRO-1 dye displacement fluorescence; inhibition, % at 3 µM; 1.3% of 370,000 active;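 active = inhibition above the plate cutoff, the mean of all test compounds on that plate plus 3 SD, cut at about 35% in these data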;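 also: higher means more dye released from RNA so lower well fluorescence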
ALR H2O2 inh: human ALR oxidase inhibition via reduced H2O2; P55789; purified ALR, DTT oxidation, H2O2 HRP-luminol luminescence; inhibition, % (no concentration beside the values); 3.8% of 290,000 active; AID 485317;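 active = mean replicate inhibition above about 79%, with every replicate also reaching it, limit read from the data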
Target sequence (P55789 whole entry, looked up): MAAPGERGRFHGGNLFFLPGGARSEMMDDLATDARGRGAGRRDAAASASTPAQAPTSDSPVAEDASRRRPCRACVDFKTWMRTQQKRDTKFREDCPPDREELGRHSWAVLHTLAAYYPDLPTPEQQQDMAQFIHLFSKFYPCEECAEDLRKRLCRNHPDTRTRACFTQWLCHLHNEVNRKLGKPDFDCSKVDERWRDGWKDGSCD
aDG glyco up: increases alpha dystroglycan glycosylation; Pro5-aDG cells, alpha-DG glycosylation AlphaScreen (IIH6); 0% Pro5, 100% B10-LARGE cell signal; activation, % at 10 µM; 0.22% of 360,000 active;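 active = activation of at least 8% versus controls, or a plate z-score of at least 8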;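 also: Pro5 are CHO cells carrying HIG-tagged alpha-DG that lacks glycosylation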
Large screens that a line does not name were inactive. An excerpt weighted towards active compounds, which were near 5.4% of everything screened.

CCOC(=O)c1cc(C#N)c(SCC(=O)OC)[nH]c1=O	ALR H2O2 inh 99.3
N#Cc1ccccc1OCC(=O)Nc1cc(S(=O)(=O)N2CCCCC2)ccc1N1CCOCC1	none (no result: PHOSPHO1 block, APOBEC3G inh, APOBEC3A inh, ALR H2O2 inh)
CC[n+]1c(/C=C/Nc2ccccc2)oc2ccccc21	PHOSPHO1 block 101.4
COC(=O)C[C@@H]1CC[C@H]2[C@@H](COc3ccc(NC(=O)Nc4ccc(C)cc4)cc3C(=O)N2C)O1	none (no result: PHOSPHO1 block, APOBEC3G inh, APOBEC3A inh, ALR H2O2 inh, aDG glyco up)
CCn1c(SCCN2CCCCC2)nc2c1c(=O)n(C)c(=O)n2C	none (no result: PHOSPHO1 block, APOBEC3G inh, APOBEC3A inh, ALR H2O2 inh)
CCn1c(SCC(=O)Nc2ccc(C(C)C)cc2)nnc1-c1ccc(C(C)(C)C)cc1	none (no result: PHOSPHO1 block, APOBEC3G inh, APOBEC3A inh, ALR H2O2 inh, aDG glyco up)
O=C(COC(=O)CNS(=O)(=O)c1ccc(Br)cc1Cl)Nc1ccc(N2CCOCC2)cc1	ALR H2O2 inh 99 (no result: PHOSPHO1 block)
COc1ccc(CNc2ncc(-c3cccc([N+](=O)[O-])c3)n2C)c(OC)c1OC	ALR H2O2 inh 98
CCOC(=O)CNC(=O)CSc1ncnc2c1nnn2-c1ccc(F)cc1	none
Cc1cccc(OCc2nnc(SCC(=O)c3cccs3)n2C)c1C	PHOSPHO1 block 76 (no result: rCAG RNA binder)
O=S1(=O)c2c(cccc2N2CCC[C@H]2CO)O[C@@H]2CCN1C2	none (no result: PHOSPHO1 block, APOBEC3G inh, APOBEC3A inh, ALR H2O2 inh, aDG glyco up)
COc1cc(-n2c(C)nc3cc(C(=O)N4CC(C)CC(C)C4)ccc32)cc(OC)c1OC (centres undefined)	none (no result: PHOSPHO1 block, APOBEC3G inh, APOBEC3A inh, ALR H2O2 inh, aDG glyco up)
CC(C)[C@H](NC(=O)c1ccc(Cl)cc1Cl)C(=O)N1CCC[C@H]1C(=O)NCc1ccccc1	none (no result: PHOSPHO1 block, APOBEC3G inh, APOBEC3A inh, ALR H2O2 inh, aDG glyco up)
O=C(N1CCCCC1)N1CCN(S(=O)(=O)c2cccc([N+](=O)[O-])c2)CC1	none
O=C(CC(C(=O)N1CCc2ccccc21)n1ccnc1)NCc1cccnc1 (centres undefined)	none (no result: ALR H2O2 inh)
CCOc1cc(/C=C2\N=C3CCCCCN3C2=O)ccc1O	ALR H2O2 inh 99
CC1=CC(=NOC(=O)/C=C/c2ccccc2)C=C(C)C1=O	none
Cc1ccc(CNC(=O)C2CC(=O)N(CCC(C)C)C2)cc1 (centres undefined)	none
O=C(c1ccccc1)N1CCCc2ccccc21	none
CSc1nc(C(=O)N2CCCC(Nc3ccc(C)c(C)c3)C2)cs1 (centres undefined)	ALR H2O2 inh 98.4
CN(C)c1ccc(C(=S)N2CCN(c3ccccc3)CC2)cc1	ALR H2O2 inh 99
Cc1ccccc1CN1C2=NCCN2c2ccccc21	ALR H2O2 inh 98.8
CC1CCCN(c2cccc3c2S(=O)(=O)N(Cc2cccc(Cl)c2)[C@@H](C)[C@H](c2ccccc2)O3)C1 (some centres undefined)	none (no result: PHOSPHO1 block, APOBEC3G inh, APOBEC3A inh, ALR H2O2 inh, aDG glyco up)
CC1CCc2sc(NC(=O)c3ccc(N4C(=O)CCC4=O)cc3)c(C(N)=O)c2C1 (centres undefined)	none
CCCCNC(=O)C1(C)CCN1C(=O)c1cc(OC)ccc1Br (centres undefined)	none (no result: PHOSPHO1 block, APOBEC3G inh, APOBEC3A inh, ALR H2O2 inh)
O=C1C2CCCCN2C(=O)N1CCCN1CCN(c2ccc(F)cc2)CC1 (centres undefined)	none (no result: rCAG RNA binder)
C[C@@H]1[C@@H](O)C[C@@]2(C[C@H](O)c3cc(Cl)ccc3O2)O[C@H]1c1ccccc1Cl	none (no result: PHOSPHO1 block, APOBEC3G inh, APOBEC3A inh, ALR H2O2 inh, aDG glyco up)
O=C(O)c1c(C(=O)O)c(-c2ccc(Br)cc2)n2c1CSC2	ALR H2O2 inh 98
COc1ccc(CC(=O)NCc2nnc(SCC(=O)Nc3ccccc3)n2C)cc1	none
CC1=NN(C(N)=S)C(=O)C1N=Nc1ccc([N+](=O)[O-])cc1 (centres undefined)	ALR H2O2 inh 79 (no result: rCAG RNA binder)
O=C1CC2C(CCC23OCCO3)c2ccc3ccccc3c21 (centres undefined)	none (no result: PHOSPHO1 block, APOBEC3G inh, APOBEC3A inh, ALR H2O2 inh)
C=CCSc1nc2sc3c(c2c(=O)n1CC)CCc1ccccc1-3	PHOSPHO1 block 87.0
COC(=O)[C@]12C[C@H](CC(=O)N3CCN(C(=O)c4ccco4)CC3)C(=O)N(Cc3ccc4c(c3)OCO4)C1=C[C@H](C(C)C)O[C@@H]2C1CC1	none (no result: PHOSPHO1 block, APOBEC3G inh, APOBEC3A inh, ALR H2O2 inh, aDG glyco up)
CCc1ccc(OCC(O)CN2CCN(c3ccc(OC)cc3)CC2)cc1 (centres undefined)	ALR H2O2 inh 94
C[n+]1cc[nH]c1SCC(=O)c1ccccc1	PHOSPHO1 block 60
CCOC(=O)C1CCCN(C2=NC(=O)/C(=C/c3ccc(N(C)C)cc3)S2)C1 (centres undefined)	ALR H2O2 inh 100
O=S1(=O)C=C[C@H](COCc2ccccc2)N1	none (no result: PHOSPHO1 block, APOBEC3G inh, APOBEC3A inh, ALR H2O2 inh)
C=CC[C@]1(c2ccccc2)C(=O)N2C[C@H]3CON(C)[C@H]3C[C@H]2c2ccccc21	none (no result: PHOSPHO1 block, APOBEC3G inh, APOBEC3A inh, ALR H2O2 inh, aDG glyco up)
CCN(CCCNC(=O)CC(C(=O)N1CCc2ccccc21)n1ccnc1)c1ccccc1 (centres undefined)	ALR H2O2 inh 99
COc1ccc(CNC(=O)CS(=O)(=O)Cc2nc(-c3ccc(OC)cc3)oc2C)cc1	none
CCOc1cc(/C=C(/C#N)C(=O)Nc2ccc(O)cc2)cc(Br)c1O	ALR H2O2 inh 99
Cc1ccc(-c2nc(CS(=O)CC(=O)NC3CCC(C)CC3)c(C)o2)cc1 (centres undefined)	ALR H2O2 inh 98.7
CCn1c(CNC(=O)c2ccco2)nnc1SCC(=O)c1ccc(F)cc1	none (no result: ALR H2O2 inh)
COC1(OC)N=C(N)C2(C#N)C(c3ccc(C)cc3)C12C#N (centres undefined)	none
Cc1nnc2sc(SCC(=O)Nc3ccc(Cl)cc3)nn2c1=O	ALR H2O2 inh 93.0
Cc1cc(C)cc(-n2ncc3c2CCCC3NC(=O)c2cc(C)n(C)n2)c1 (centres undefined)	ALR H2O2 inh 84
CC(C)c1ccc(NC2CCCN(C(=O)c3ccco3)C2)cc1 (centres undefined)	none
CCOc1cc(/C=C2\SC(=O)N=C2N)ccc1O	none (no result: ALR H2O2 inh)
CN1CCN(CCCNC(=O)c2ccc3c(c2)N(Cc2ccccc2)CCS3)CC1	ALR H2O2 inh 99
C(=N\Nc1nc2ccccc2[nH]1)/c1c[nH]c2ccccc12	ALR H2O2 inh 99
O=C1NC(Cc2ccc(O)cc2)c2nc3ccccc3c(=O)n2-c2ncccc21 (centres undefined)	none (no result: PHOSPHO1 block, APOBEC3G inh, APOBEC3A inh, ALR H2O2 inh)
CC1=C(C)/C(=N\OC(=O)/C=C/c2ccccc2)C=CC1=O	ALR H2O2 inh 86.7
COc1ccc(CC(=O)Nc2cc(Cl)ccc2C(=O)O)cc1	none
Cc1c(-c2ccccc2)sc(N)c1C(=O)N1CCOCC1	PHOSPHO1 block 74.4, ALR H2O2 inh 98.9
Cc1ccoc1C(=O)NCCNC(=O)c1occc1C	none (no result: PHOSPHO1 block, ALR H2O2 inh)
COc1ccc(NC2CCCN(C(=O)CCN3CCCC3=O)C2)cc1 (centres undefined)	ALR H2O2 inh 98
O=C(c1ccc(-c2ccc([N+](=O)[O-])cc2)o1)N1CCCCC1	none
CCCCCC[C@@H](CN(CCCC)S(C)(=O)=O)c1ccccc1	none (no result: PHOSPHO1 block, APOBEC3G inh, APOBEC3A inh, ALR H2O2 inh, aDG glyco up)

Screening data as filed in PubChem BioAssay.
